These results are taken from PubChem BioAssay AID720541 (National Center for Advancing Translational Sciences (NCATS), 2013).

Among all 1,300 compounds or so, about 420 (32%) were called active. Another 32% or so got no clear call; they are omitted. Calls come from the whole dose curve; as a rule, active = well fitted inhibition curve with a large enough effect; inconclusive = small, poorly fitted or top-dose-only effect; inactive = no such curve, though single readings can be large or run the other way. This is one part of the list.
Potency is the fitted concentration of half-maximal effect.

For this assay, the target named is C-terminal-binding protein 1 (Homo sapiens) (UniProt Q13363). Briefly: qHTS for Inhibitors of the Phosphatase Activity of Eya2: Carboxyl-terminal binding protein (CtBP) Counterscreen for Cherry-picked Compounds. Note: nearly all actives have a fitted effect of over 65% in size. To be noted: purified protein-protein binding, AlphaScreen, 3 h; series mostly up to 46.1 µM. The procedure, abridged: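 Cherry-picked compounds (final 2.5 nM–46 uM) were incubated 2 h at RT with 25 nM CtBP-6xHIS and 25 nM GST-E1A. Alpha beads (20 ug/mL) were then added for 1 h, light-protected; DMSO and E1A peptide inhibitor wells set the normalization.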
On to `Cc1ccc(NC(=O)c2ccc3c(c2)OCO3)cc1S(=O)(=O)N1CCOCC1`, for which the Potency was 8.49 µM (active).

Consider `COc1ccc(N2CCN(Cc3cc4c(cc3Br)OCCO4)CC2)cc1`, for which the Potency was 12 µM (active).

As to `Oc1c(C(Nc2nc3ccccc3s2)c2ccco2)ccc2cccnc12` (stereo not drawn), the Potency is 6.75 µM (active).

Consider `CC(=O)Oc1cccc2c1C(=O)c1c(OC(C)=O)cc(C(=O)O)cc1C2=O`, for which the Potency is 12 µM (active).

In the case of `NC(=O)C1CCN(c2oc(-c3cccs3)nc2S(=O)(=O)c2ccc(Br)cc2)CC1`, the Potency entry is “inactive”.

For `COc1cc(C)c(/C=C/C(C)=C/C=C/C(C)=C/C(=O)O)c(C)c1C`, the Potency entry was “inactive”.

For `O=C(CSc1ccc(-c2ccccn2)nn1)Nc1cccc(F)c1`, the Potency entry is “inactive”.

For the molecule `c1ccc(CSc2ccc3nnc(-c4ccccn4)n3n2)cc1`, the Potency was 13.5 µM (active).

Turning to `COc1ccc(S(=O)(=O)c2c(O)c3ccc(C(=O)Nc4ccccc4F)cc3[nH]c2=O)cc1`, the Potency was 0.757 µM (active).

On to `CCCc1nc(N2CCN(C)CC2)c2sc(=S)n(-c3ccccc3)c2n1`, for which the Potency result is “inactive”.

Regarding `COc1ccc(C(=O)OCC(=O)Nc2ccc(N3CCOCC3)cc2)cc1`, the Potency result is “inactive”.

Regarding `Cc1nnc2sc(SCC(=O)Nc3ccc(Br)cc3)nn2c1=O`, the Potency was 2.13 µM (active).

As to `Cc1c(NC(=O)c2ccco2)cccc1C(=O)NN1C(=O)c2ccccc2C1=O`, the Potency entry is “inactive”.

`COc1ccc(NC(=O)c2ccc(COc3ccccc3)o2)c(OC)c1`: the Potency result was “inactive”.

`COc1ccccc1NC(=O)c1ccc(NC(=O)Cc2n[nH]c(=O)c3ccccc23)cc1`: the Potency result is “inactive”.

As for `O=C(CSc1ccc2nnc(-c3ccccn3)n2n1)Nc1ccccc1C(F)(F)F`, the Potency was 10.7 µM (active).

`Oc1c(C(c2ccc(Cl)cc2)N2CCCC2)cc(Cl)c2cccnc12` (stereo not drawn): the Potency was 4.78 µM (active).

Regarding `CCNC(=O)/C(C#N)=C/c1c(N2CCN(c3ccccc3)CC2)nc2c(C)cccn2c1=O`, the Potency was 12 µM (active).

On to `COc1ccc(-n2nc(C)cc2Nc2ccccc2C(=O)O)cc1`, for which the Potency is 7.57 µM (active).

In the case of `COc1ccc(NC(=O)c2cc(S(=O)(=O)N3CCc4ccccc43)cn2C)cc1OC`, the Potency result is “inactive”.

Regarding `CCOc1ccc(S(=O)(=O)Nc2cc(SCC(=O)O)c(O)c3ccccc23)cc1`, the Potency is 21.3 µM (active).

Regarding `CCCCC1=CC2=C(c3ccco3)C(=O)C(C)(OC(=O)c3ccc(OC)cc3)C(=O)C2=CN1CCc1ccccn1` (stereo not drawn), the Potency entry is “inactive”.

As to `CCN1CCN(c2ncnc3scc(-c4ccc(C)cc4)c23)CC1`, the Potency result was “inactive”.

Consider `Cn1c(=O)n(Cc2ccc(F)cc2)c(=O)c2c1nc1n2CCN1Cc1ccco1`, for which the Potency is 10.7 µM (active).

On to `CNC(=O)c1ccc(Nc2nnc(-c3ccc(C(N)=O)cc3)c3ccccc23)cc1`, for which the Potency is 6.75 µM (active).

`COc1ccc(OC)c(/C=C2\SC(=S)N(NS(=O)(=O)c3ccccc3)C2=O)c1`: the Potency entry was “inactive”.

As for `CC1C=CCC2C(=O)N(c3ccc(OC(=O)c4cccs4)cc3)C(=O)C12` (stereo not drawn), the Potency result is “inactive”.

Regarding `O=C(Nc1nncs1)c1cc(-c2ccco2)nc2ccccc12`, the Potency was 13.5 µM (active).

Consider `Cc1cc(C)c(OCCCCN(C)Cc2ccccc2)c(C)c1`, for which the Potency result is “inactive”.

Take `O=C(CCn1c(=O)oc2ccccc21)NCc1ccc2c(c1)OCO2`: the Potency result is “inactive”.

For the molecule `COc1ccc(Nc2cc(C(=O)N3CCc4ccccc4C3)c3ccccc3n2)c(OC)c1`, the Potency result is “inactive”.

On to `CN(C)CCNc1ccc2ncn3c4ccc(O)cc4c(=O)c1c23`, for which the Potency is 1.9 µM (active).

With `COc1ccc(S(=O)(=O)N2CCCCC2)cc1NC(=O)c1[nH]c(C)c(C(C)=O)c1C`, the Potency entry is “inactive”.

As to `CC(C)C(=O)NC(c1ccc(Cl)cc1Cl)c1ccc2cccnc2c1O` (stereo not drawn), the Potency was 5.36 µM (active).

`Cc1[nH]c2ccc(C(=O)OC(C)C(=O)N(C)c3ccccc3)cc2c1C` (stereo not drawn): the Potency result is “inactive”.

Take `Cn1c(=O)c2[nH]c(COc3ccccc3)nc2n(C)c1=O`: the Potency entry is “inactive”.

Take `Cc1ccc(-c2n[nH]c(=O)c3ccccc23)cc1S(=O)(=O)Nc1ccccc1`: the Potency result was “inactive”.

Consider `CCOC(=O)Cc1nnc(NC(=O)CSc2nnc3c4ccccc4n(C)c3n2)s1`, for which the Potency was 15.1 µM (active).

Consider `CN(C)c1ccc(C(=C2C=CC(=[N+](C)C)C=C2)c2c(O)c(S(=O)(=O)[O-])cc3cc(S(=O)(=O)O)ccc23)cc1`, for which the Potency is 9.53 µM (active).

Take `O=c1nc2c(O)cccn2c2c1c(=O)[nH]c1ccccc12`: the Potency is 3.79 µM (active).

Take `COC1=C(Nc2ccc(OC)cc2)C(=O)c2ccccc2C1=O`: the Potency was 6.75 µM (active).

In the case of `CC1CN(C(=O)c2cc(S(=O)(=O)N(C)c3ccc(F)cc3)ccc2Cl)CC(C)O1` (stereo not drawn), the Potency entry is “inactive”.

Turning to `COc1cc2c(cc1OC)-c1cc(Nc3ccc(F)cc3)nc(=O)n1CC2`, the Potency is 2.39 µM (active).

For `O=C(CNC(=O)c1[nH]cnc1C(=O)N[C@@H](Cc1ccccc1)C(=O)OCc1ccccc1)OCc1ccccc1`, the Potency entry is “inactive”.

In the case of `O=C(Nc1ccc(F)cc1)c1nc[nH]c1C(=O)O`, the Potency was 7.57 µM (active).

With `CCN(CC)C(=O)c1ccc(O)c(OC)c1`, the Potency result was “inactive”.

Consider `CCOC(=O)CN1C(=O)/C(=C2\SC(=S)N(NC(=O)c3cccnc3)C2=O)c2ccccc21`, for which the Potency is 13.5 µM (active).

`COc1ccc(NC(=O)/C(C#N)=C/c2ccc(-c3ccc(Cl)c(C(=O)O)c3)o2)cc1`: the Potency was 19 µM (active).

In the case of `CC1CCN(C(=O)Nc2ccc3nc(-c4ccco4)c(-c4ccco4)nc3c2)CC1`, the Potency was 15.1 µM (active).

With `COc1ccc(-n2c(SCC(=O)Nc3cc(C(=O)O)ccc3C)nc3ccccc3c2=O)cc1Cl`, the Potency was 8.49 µM (active).

For the molecule `COc1ccc(C(=O)Nc2ccc3nc(C)sc3c2)cc1S(=O)(=O)N1CCOCC1`, the Potency was 21.3 µM (active).

For `CCC(=O)Nc1ccc(C(=O)COC(=O)c2nc3nccc(C)n3n2)cc1`, the Potency entry is “inactive”.

In the case of `O=C(Cn1c(S(=O)(=O)Cc2ccccc2)nc2ccccc21)N1CCCCC1`, the Potency result is “inactive”.

In the case of `CC(=O)Nc1ccc(S(=O)(=O)NCc2ccc3[nH]c(C)cc3c2)cc1`, the Potency entry was “inactive”.

Regarding `O=C(O)c1ccc(CSc2nc3ccccc3c(=O)n2-c2ccccc2)cc1`, the Potency result is “inactive”.

As to `O=c1c(O)cccc2cc(O)c(O)c(O)c12`, the Potency is 15.1 µM (active).

Take `CCOc1cc(/C=C2/NC(=O)NC2=O)cc(Br)c1OCc1ccc(C(=O)O)cc1`: the Potency entry is “inactive”.

For the molecule `CC(=O)Nc1ccc(S(=O)(=O)N2C3CCCC2CC(NC(=O)C2CCCCC2)C3)cc1` (stereo not drawn), the Potency result is “inactive”.

On to `CC(Oc1ccc(F)cc1)C(=O)Nc1cc(S(=O)(=O)N2CCCCC2)ccc1N1CCN(C)CC1` (stereo not drawn), for which the Potency entry is “inactive”.

Take `Cc1ccc(Nc2c(-c3ccccn3)nc3ccc(C)cn23)cc1`: the Potency was 4.26 µM (active).

Turning to `N#C/C(=C\c1ccc(OC(=O)c2ccccn2)cc1)C(N)=O`, the Potency is 12 µM (active).

`CCOc1ccccc1C(=O)OCC(=O)Nc1nnc(-c2ccccc2)o1`: the Potency is 13.5 µM (active).

`CCOC(=O)c1ncccc1NC(=O)CC(=O)Nc1cccnc1C(=O)OCC`: the Potency was 2.39 µM (active).

On to `Cc1cc(NS(=O)(=O)c2ccc(NC(=O)c3cc4c(=O)n5ccccc5nc4s3)cc2)nc(C)n1`, for which the Potency is 6.75 µM (active).

Turning to `O=C(O)c1ccc(Nc2nc(-c3ccccc3)nc3ccccc23)cc1`, the Potency is 9.53 µM (active).

Turning to `NCC(=O)Nc1ccc(Cl)cc1C(=O)c1ccc[nH]1`, the Potency entry is “inactive”.

With `Nc1ccc2c(c1)C(=O)c1cc(N)c(Cl)cc1-2`, the Potency entry is “inactive”.

With `Cc1ccc(Nc2nc(-c3cccnc3)nc3ccccc23)cc1`, the Potency entry is “inactive”.

As for `COc1ccc(CCn2c(=N)c(C(=O)NCc3ccco3)cc3c(=O)n4ccccc4nc32)cc1OC`, the Potency is 9.53 µM (active).

As to `CN(C)c1ccc(C=C2c3ccccc3-c3ccccc32)cc1`, the Potency was 8.49 µM (active).

For the molecule `O=C(Oc1cccnc1)c1ccc([N+](=O)[O-])cc1Cl`, the Potency result is “inactive”.

For `O=C(O)C1=C[C@@H](c2csc3ccccc23)C[C@@H](OCc2ccc(CO)cc2)O1`, the Potency result is “inactive”.

As for `COc1ccc(S(=O)(=O)N2CCC3CC2c2cc(N4CCOCC4)ccc23)cc1` (stereo not drawn), the Potency result is “inactive”.

As for `CN(C)c1ccc(/C=C2\C=Cc3ccccc32)cc1N`, the Potency is 13.5 µM (active).

For the molecule `CN(C)c1ccc(/C=C2\C=Cc3cc(N)ccc32)cc1`, the Potency is 7.57 µM (active).

For the molecule `CCN(CC)c1ccc(/C=N/N2CCN(Cc3ccccc3Cl)CC2)cc1`, the Potency was 8.49 µM (active).

Take `COc1ccc(C(NC(C)=O)c2ccc3cccnc3c2O)cc1OC` (stereo not drawn): the Potency was 1.35 µM (active).

As for `COc1ccc(Nc2nc(C(C)(C)C)nc3c2nnn3Cc2ccccc2Cl)cc1OC`, the Potency entry is “inactive”.

As to `Cc1ccc(Nc2nc(NCCO)nc3c2cnn3C)cc1Cl`, the Potency was 7.57 µM (active).

With `O=C(OCC(=O)c1ccc(Cl)cc1Cl)c1ccccn1`, the Potency was 12 µM (active).

Take `COc1ccc(C(=O)N2CCOCC2)cc1S(=O)(=O)N1CCCc2ccccc21`: the Potency result is “inactive”.

For the molecule `O=C(/C=C/c1ccccc1)Oc1ccc(C(=S)N2CCOCC2)cc1`, the Potency was 0.239 µM (active).

Take `Cc1cccc(Nc2nnc(SCC(=O)NCC3CCCO3)s2)c1` (stereo not drawn): the Potency was 15.1 µM (active).

On to `COc1cc(NC(=O)c2cccs2)c(OC)cc1NC(=O)CCn1nnc2ccccc21`, for which the Potency is 12 µM (active).

For `Cc1nc(C)c(-c2csc(Nc3ccc(O)c(C(=O)O)c3)n2)s1`, the Potency is 15.1 µM (active).

For `CSc1ccc(/C=N/N2CCN(Cc3ccc(C)cc3C)CC2)cc1`, the Potency entry was “inactive”.

Turning to `COc1ccc(S(=O)(=O)N2CCOCC2)cc1C(=O)Nc1cccc(C(=O)NC2CC2)c1`, the Potency was 15.1 µM (active).

As for `CN(C)c1ccc(NC(=O)CC(NCc2ccccn2)C(=O)O)cc1` (stereo not drawn), the Potency is 1.07 µM (active).

For `O=S(=O)(Nc1cccc2cccnc12)c1ccccc1Br`, the Potency was 9.53 µM (active).

`O=C(NNC(=O)c1cc2cc(Br)ccc2oc1=O)c1ccc(O)cc1`: the Potency entry was “inactive”.

Regarding `CCCCC(=O)NC(c1ccco1)c1cc(Cl)c2cccnc2c1O` (stereo not drawn), the Potency is 4.78 µM (active).

With `Oc1ccccc1C=NC1CCCCC1N=Cc1ccccc1O` (stereo not drawn), the Potency was 15.1 µM (active).

As for `COc1cccc(C(=O)Nc2cccc(-c3ccc4nncn4n3)c2)c1OC`, the Potency is 13.5 µM (active).

Turning to `O=C(O)c1ccccc1-c1ccccc1C(=O)Nc1ccc2c(c1)[nH]c(=O)c1ccccc12`, the Potency was 7.57 µM (active).

With `Fc1ccc(-c2ccc(CNCc3ccccn3)o2)cc1`, the Potency was 15.1 µM (active).

On to `O=C(CSc1nc2ccccc2n1CCc1ccccc1)c1ccc(O)c(O)c1`, for which the Potency result was “inactive”.

Take `COc1ccccc1/C=C/C(=O)Oc1cccc2cccnc12`: the Potency is 3.38 µM (active).

Take `COc1ccc2oc(C(=O)Nc3cccc(S(=O)(=O)N4CCOCC4)c3)c(C)c2c1`: the Potency entry was “inactive”.
